Results: PubChem BioAssay AID1347423 (Functional Genomics Laboratory (NCATS/FGL), 2020)
The whole screen tested about 52,000 sequences, of which about 210 (0.4%) were called active. Shown is part of a subset that was picked to be rich in actives. Unmarked numbers belong to inactive results.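 The calls were made as follows: active = gene whose silencing raises cell survival under the drug, median off-target-corrected z-score across its silencing RNAs 2 or more; inactive = the rest.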

experiment: Resistance to Poly (ADP-Ribose) Polymerase inhibitor: Gene Identification via Genome-wide siRNA Screen; conditions: mouse BRCA2 R2336H ES cells, olaparib, CellTiter-Glo viability; stronger effect = higher value
Summary of the method: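 Genome-wide siRNA screen (3 siRNAs/gene, 20 nM) in mouse ES cells carrying hypomorphic BRCA2 R2336H; olaparib 500 nM added 48 h post-transfection, CellTiter-Glo viability 72 h later. Normalized to plate-median negative control; MAD z-scores, gene median, seed-adjusted.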

Row | Sequence | z-score
1 | GCAAGUCCUACAAUACAACTT against Tk1 | -0.837
2 | GGAGAAACUGAUGACAGUGTT against Plcb3 | 1.47 (active)
3 | GGGCAGAGUGAUGUUGUCATT against Gsdmdc1 | -1.93
4 | GCUUUUACAAGACCUGUUCTT against Pde2a | 1.02 (active)
5 | GGAGUACCUGGACAUUGUGTT against 1110032N12Rik | 0.677
6 | GGACACUUAGCAGCAAAGGTT against Lsm7 | -1.42
7 | GGACCAGCACCAUUUCCUATT against Tce4 | -0.603
8 | GCAAUGAACUAUGAAGGCATT against Npm1 | 0.811 (active)
9 | GGUUGUGGAACUAGAAUAUTT against Wdr12 | -1.25
10 | GGCAAGAAUCAAGGAGAGATT against Nek1 | 1.44
11 | CCAUAAACGACGAAAUGAUTT against Usp11 | 2.97 (active)
12 | GCUAAUUUGACAAAGACGGTT against Bfsp2 | 1.26
13 | CCAGAACUUCCCAUUAAAATT against Alg8 | -0.0137
14 | GGAGAUGAAGAGGUUGGUUTT against Olig3 | -0.366
15 | GGCAUUCUUAUAAAGAAACTT against Ube2q | 3.88
16 | GGUUAUGAGGCUUAAUAAATT against 2810423G08Rik | 1.54
17 | GGAAGAAAUGGACCAGCUGTT against Brp16 | -1.27
18 | GGCCAUCGAACUCAAUCUCTT against 2810002D13Rik | 0.717
19 | CGGUAUCUCAACUUUUACATT against Stra8 | 0.301
20 | GCCAGCAACAGGAUGAUAUTT against Prkwnk1 | -1.02
21 | GGCCUAAGGACAAUUAUUUTT against 9130022A01Rik | 0.222
22 | CGCCCAGUGCAAUUUUUUCTT against Gm592 | -0.745
23 | GCAAGUUAUCCAGCACUCATT against Ylpm1 | -1.57

Row | Sequence | z-score
24 | GGGAAUCGGCCUGAAGAAATT against Arl6ip5 | -0.707
25 | CGUGGGAUUUAAUGAUCAATT against Nid2 | 0.787
26 | CACGGGCAUCCUUGACUCCTT against Mbp | 0.994
27 | GCACGAAGAACCACACAAGTT against 5830484A20Rik | -0.63
28 | CGAAGCUGCAAAGGAGAAGTT against Igf1 | -0.732
29 | GGCCGAGUACAAACGUGGATT against AU019532 | 0.561
30 | GGCUGUGGACUUUUGUAAUTT against 3110002H16Rik | 0.704
31 | GGGUUUCUGUUUGAUUCCATT against Gria1 | 1.91 (active)
32 | GCUUAGACUCACCAAAGGCTT against Gpr26 | 1.11
33 | GGAAAUCACCAGAGCUGAUTT against Atp6v0a2 | 1.56
34 | GGUGACAAUAAAAUGGUGATT against Fabp1 | 0.496
35 | CCCAUACUAAAAUUGUUGATT against Adam29 | 2.32 (active)
36 | GGUAACUGAGAAAACCAGATT against Adam29 | 1.12 (active)
37 | GCUUAAAACAGACCAUUUUTT against 1700013G20Rik | 0.824
38 | GGAGAUGCCCAAUGUUUUCTT against Ehd1 | -0.27
39 | GGAUCCUUCAGCAUUCUUATT against Egr2 | -0.406
40 | GGCUAUAUCAAUGAAUUUGTT against Polr3b | 0.129
41 | GGGUGUACAUUGAAAUUAATT against Epha4 | 1.05
42 | GCAAGAAGUAAUCAACUUUTT against Rqcd1 | 2 (active)
43 | GGUGAAAUAGCUAAAUCAUTT against Usp15 | -0.572 (active)
44 | GGAAAAGACGGGAGAUUUGTT against Mbldc1 | 0.0178
45 | GGAGAUUGAUGAGCAUGCCTT against Rab40b | 0.456
46 | GGCAGUAGUGUUAACGGUGTT against Chrnb2 | 2.38 (active)

Row | Sequence | z-score
47 | GCAGAAUGGUAAAUCCGAUTT against Mc5r | 1.96
48 | CCUGGUAACAGUCAUAAAUTT against Lhfpl2 | -0.196
49 | GCUACAAAGCGAUGUUUCATT against Pola2 | -1.88
50 | GACAAGACAAGUUUUGGUATT against Elmo1 | -0.497
51 | GGCAAAUGGUCUUUAUGCATT against Zfp606 | -0.699
52 | GGAGAUGUGUGCUAUGUGGTT against Gzmb | -1.14
53 | GGUGUUCGGUGUCCUGGAATT against Pctp | -1.75
54 | CCUUGUAUCCUUAAUCCUCTT against Ppt1 | 0.555
55 | GGUCCUUCCUCAGAUCCCUTT against 5730457F11Rik | 1.66 (active)
56 | GGACAAACAUUGGAUUGAUTT against 0610009C03Rik | 0.453
57 | GGACCUAUUUCUCUGCUCCTT against E330026B02Rik | -0.251
58 | GGUUUGAGCUCUUUAUUUUTT against Cyp2j13 | 0.00818
59 | GGAACAUCAGGUGCAUGUGTT against Pkd1 | 1.9
60 | GGACAGAGCGUGCACUAGATT against Pqlc2 | 0.262
61 | CGUGCUUAAGAGUCCACUATT against H3f3a | -1.43
62 | GCUGAACUAUAACUUGAAATT against Stat1 | 0.735
63 | GGUUACCUGAGGUCAGUAGTT against Ifi1 | -2.31
64 | CCUCAGAUUUCAACCAUAGTT against 2700087I09Rik | 1.64
65 | GGACAUCCAUUCAAGGCCUTT against Rtn3 | 1.05
66 | GGUCAUACACUUCUGCACATT against C330006K01Rik | 1.27
67 | GGCCUAAAUUGACAAACUUTT against Mgea5 | 0.366
